Assay: qHTS profiling of inhibitors of Plasmodium falciparum (HB3) proliferation (acoustic dispense)
Details: P. falciparum HB3 in erythrocytes, SYBR Green, 72 h; at 49.8 µM (top of the series) unless noted
Text: Plasmodium falciparum is a virulent malarial parasite that kills 1-2 million people worldwide each year. Transmitted by mosquitoes, the sporozoite form of the parasite enters the blood stream to infect hepatocytes, where they become merozoites that infect red blood cells (erythrocytes). Within erythrocytes, merozoites begin a […] cycle of growth and division, after which the parasite is released to infect new red blood cells. Gametocytes, which form within erythrocytes as well, circulate in the bloodstream and are ingested by the mosquito, thereby completing the life cycle. To profile malarial isolates for differential chemical responses and to identify inhibitors of malarial growth, an assay that measures P. falciparum growth and replication within erythrocytes was employed. This assay uses a DNA binding fluorescent dye (SYBR Green) to detect parasite DNA following cell lysis. Because mature erythrocytes lack DNA, only Plasmodium-derived DNA is detected.
The SYBR Green viability assay was adapted from a method described previously (Plouffe et al., 2008). For screening 3 ul culture medium was dispensed into 1536 well black clear bottom plates (Aurora Biotechnologies) using a Multidrop Combi (Thermo Fisher Scientific Inc.), 23 nL of compounds in DMSO were added by an acoustic dispenser (EDC Biosystems), and 5 ul of erythrocytes infected with P. falciparum (0.3% parasitemia, 2.5% hematocrit final concentration) were added. The plates were incubated at 37 C in a humidified incubator in 5% CO2 for 72 h, and 2 ul lysis buffer (20 mM Tris HCl, 10 mM EDTA, 0.16% saponin, 1.6% triton X, 10X SYBR Green I supplied as 10,000X […] by Invitrogen) was added to each well. The plates were mixed for 25 sec with gentle shaking and incubated overnight at room temperature in the dark. The following morning, fluorescence intensity at 485(14) nm excitation and 535(25) nm emission wavelengths was measured on an EnVision (Perkin Elmer) plate reader. Plate reads were normalized relative to the control inhibitor (0.29 uM artemisinin) and vehicle (DMSO) wells present on each plate and then corrected by an algorithm using vehicle-only control plates at the beginning and end of the compound plate stack.
Compound `CC(=O)N(O)CCCP(=O)(O)O` has an activity (normalised, proliferation) of 2.97%.
`CC(=Cc1csc(C)n1)[C@@H]1C[C@H]2O[C@@H]2CCC[C@H](C)[C@@H](O)[C@@H](C)C(=O)C(C)(C)[C@@H](O)CC(=O)O1` showed an activity (normalised, proliferation) of 10.3%.
`C[C@]12O[C@H](C[C@@]1(O)C(=O)O)n1c3ccccc3c3c4c(c5c6ccccc6n2c5c31)CNC4=O` showed an activity (normalised, proliferation) of 8.93% [at 4.15 µM].
Work on `CC1=C(O)C(=O)C=C2C1=CC=C1[C@@]2(C)CC[C@@]2(C)[C@@H]3C[C@](C)(C(=O)O)CC[C@]3(C)CC[C@]12C` yielded an activity (normalised, proliferation) of 7.07%.
Compound `COC1=CC(C)=C[C@@H](C)[C@@H](O)[C@@H](C)CC(C)=CC=C[C@H](OC)[C@H]([C@@H](C)[C@@H](O)[C@H](C)[C@@]2(O)C[C@@H](O)[C@H](C)[C@@H](C(C)C)O2)OC1=O` has an activity (normalised, proliferation) of 0.863%.
Work on `O=c1[nH]c2ccc(Cl)cc2c(N[C@@H]2CN3CCC2CC3)c1-c1nc2ccccc2[nH]1` yielded an activity (normalised, proliferation) of -0.29%.
Compound `CC=C(C)C(=O)N[C@@H](c1ccccc1)[C@@H](O)C(=O)O[C@H]1C[C@@]2(O)[C@@H](OC(=O)c3ccccc3)[C@@H]3[C@]4(OC(C)=O)CO[C@@H]4C[C@H](O)[C@@]3(C)C(=O)[C@H](OC(C)=O)C(=C1C)C2(C)C` has an activity (normalised, proliferation) of 2.88%.
Compound `C[C@@H]1C[C@@H]([C@H](O)CC2CC(=O)NC(=O)C2)C(=O)[C@@H](C)C1` has an activity (normalised, proliferation) of 0.071%.
For `O=C(C[C@@H]1NCCC[C@@H]1O)Cn1cnc2ccccc2c1=O`, the activity (normalised, proliferation) was -0.592%.
With `CO[C@H]1CCC(O[C@H]2C[C@H]([C@]3(C)CC[C@]4(C[C@H](O)[C@@H](C)[C@@H]([C@@H](C)C=C(C)C(=O)[C@H](C)C[C@H](C)C(=O)O)O4)O3)O[C@]3(O[C@@H]([C@H]4O[C@@](O)(CO)[C@H](C)C[C@H]4C)C[C@H]3C)[C@H]2C)O[C@H]1C` (stereo partly specified) the activity (normalised, proliferation) was 120%.
Work on `CN1C(=O)C[C@H](C(=O)N[C@@H](Cc2cnc[nH]2)C(=O)N2CCC[C@@H]2C(N)=O)NC1=O` yielded an activity (normalised, proliferation) of 72.5%.
Work on `CC=C1C2C=C(C)CC1(N)c1ccc(=O)[nH]c1C2` (stereo unspecified) yielded an activity (normalised, proliferation) of 103%.
Compound `CC(=O)Nc1nnc(S(N)(=O)=O)s1` has an activity (normalised, proliferation) of 89.5%.
In the case of `CC(C)(N)CNC(=O)CC1CCC2(CC1)OOC1(O2)C2CC3CC(C2)CC1C3` (stereo unspecified), the activity (normalised, proliferation) is reported as -0.313%.
For `COC(=O)[C@@]1(OC)C[C@@H]2O[C@@]1(C)n1c3ccccc3c3c4c(c5c6ccccc6n2c5c31)C(=O)N(C)C4`, the activity (normalised, proliferation) was -0.375% [at 16.5 µM].
Work on `C[C@H]1CCCC=CC2C[C@H](O)C[C@@H]2[C@H](O)C=CC(=O)O1` (stereo partly specified) yielded an activity (normalised, proliferation) of -0.991%.

Source: PubChem BioAssay AID743366 (National Center for Advancing Translational Sciences (NCATS), 2014)
